MARV entry inh – blocks Marburg virus binding or cell entry; Marburg virus pseudotype entry/binding inhibition, cell-based; Potency, µM (doses to about 49.2 µM), inactives show at the top dose activity change, negative = inhibition, usual class: inhibitors; hit rate 6.5% among 18,000; AID 720532
Lassa entry – blocks Lassa virus binding or cell entry; Lassa virus pseudotyped entry inhibition, cell-based qHTS; Potency, µM (highest dose often 49.2 µM), inactives show at the highest dose activity change, negative = inhibition, hits mostly inhibitors; hit rate 4.1% among 18,000
Numbers without * were called inactive; u = inconclusive; x = no result shown; ! = not confirmed by another sample; [ ] = remark or other dose. Only some compounds are listed: those with a hit (about 8.6% of all), similar ones and a draw of the others. Calls come from the whole dose curve; tested in HEK293 cells. % is set by controls: 0 for no effect and ±100 for the full control effect; potency is the fitted concentration of half-maximal effect.

SMILES	MARV entry inh	Lassa entry
CCC=CCCC(OC(=O)c1ccc(Br)cc1)C1=CCCCC1=O (centres undefined)	61.5%[8.59 µM]	6.8%[8.59 µM]
CC(=O)OC[C@H]1O[C@H](c2ccc(C(C)=O)cc2)C=C[C@H]1OC(C)=O	1.7%[8.59 µM]	-11.5%[8.59 µM]
C[C@@H]1[C@H]2CC[C@@H]3[C@@H]4CC=C5C[C@@H](N(C)C)CC[C@]5(C)[C@@H]4CC[C@@]32CN1C	5.62µM*	-9.1%[17.8 µM]
C[C@H]1CC[C@H]2C(=O)O[C@H](COc3ccc(C(C)(C)C)cc3)CN2[C@H]1c1ccc(Br)cc1	-11.8%[8.59 µM]	x
COC(=O)C1=C[C@@]2(c3ccc(F)cc3[C@@H](OC)[C@@H]2C)[C@@H]2C=C[C@H]1C2	2.1%[8.59 µM]	-12.3%[8.59 µM]
COCC1CN(CCc2ccc(F)cc2)[S+](=O)([O-])c2c(OCCN3C(=O)[C@H]4[C@H](C3=O)[C@H]3C=C[C@@H]4C3)cccc2O1 (some centres undefined)	-18.0%	-10.1%
C[C@@H]1C[C@H]2CC(=O)N3[C@H](CC(=O)N2[C@H]1c1ccccc1)C[C@@H](C)[C@@H]3c1ccccc1	15.2%[8.59 µM]	6.1%[8.59 µM]
Cc1ccc(O)c([C@H](CCN(C(C)C)C(C)C)c2ccccc2)c1	10µM*	u
COC(=O)C1=C(C)N(Cc2ccccc2)C(=NCc2cc(OC)c(OC)c(OC)c2)NC1c1cccc(F)c1 (centres undefined)	-16.7%[8.59 µM]	x
O=C(NC(CC1=CCCCC1)c1ccc2c(c1)OCO2)C(F)(F)F (centres undefined)	47.2%[8.59 µM]	26.8%[8.59 µM]
O=c1oc2ccccc2c2c1[C@H]1O[C@](c3ccsc3)(Cc3c1ccc1ccccc31)O2	5.2%[8.59 µM]	9.6%[8.59 µM]
Cc1cccc2c(N=Nc3ccc(S(N)(=O)=O)cc3)c(O)[nH]c12	-14.6%	58.0%
O=C1[C@@H]2[C@H]3[C@H](O)[C@H](O)CC(=NOC[C@@H](O)COCc4ccco4)[C@@H]3CC[C@H]2C(=O)N1Cc1ccccc1	-3.6%[8.59 µM]	-1.7%[8.59 µM]
COc1cc(O)c(C(C)=O)c(OC)c1	8.91µM*	5.62µM*
CCc1cn([C@H]2C[C@H](O)[C@@H](CO)O2)c(=O)[nH]c1=O	-8.9%	4.8%
O[N+]1=CC=CCC1=S.On1ccccc1=S.[Zn]	4.47µM*	3.55µM*
Oc1ccc2c3c1O[C@H]1c4[nH]c5c(c4C[C@@]4(O)[C@@H](C2)N(CC2CC2)CC[C@]314)C[C@@]1(O)[C@H]2Cc3ccc(O)c4c3[C@@]1(CCN2CC1CC1)[C@H]5O4	-19.2%	7.7%
CN(C)CCC=C1c2ccccc2C(C)(C)c2ccccc21	4.47µM*	17.8µM*
COC(=O)N[C@H](C(C(=O)OC)=C(C)NCc1ccccc1)c1cccc(C)c1	15.0%[8.59 µM]	x
O=c1[nH]c(=O)n([C@@H]2O[C@H](CO)[C@@H](O)[C@H]2O)cc1F	u	10µM*
CCC(N)C(O)c1ccc(O)c(O)c1 (centres undefined)	-3.1%	8.7%
C=C(C)CO[C@H]1C=C[C@@H](c2ccccc2)O[C@H]1CO	2.3%[8.59 µM]	-23.9%[8.59 µM]
CCCCNc1c(C(=O)OCC)c(C)nc2c1cnn2CC	7.94µM*!	25.1µM*!
CCCCC/C=C\C/C=C\C/C=C\C/C=C\CCCC(=O)Nc1ccc(O)cc1C	u	12.6µM*

From PubChem
